Source: PubChem (National Center for Advancing Translational Sciences (NCATS))
Only some compounds are listed: those with a hit (about 8.1% of all), similar ones and a draw of the others.
KB-3-1 tox = qHTS assay for MDR1-selective chemotherapeutics: Primary screen using the parental adenocarcinoma cell KB-3-1. KB-3-1 viability, CellTiter-Glo ATP luminescence, 72 h. Potency, µM (titrated, usually from 46.1 µM), usual class: cytotoxic. 1.4% of 400,000 active. AID 1347075, 2019; also: nearly all actives have a fitted effect of over 60% in size
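Cytotoxicity measured as CellTiter-Glo luminescence after 72 h at 37 C. Compound titrations were pinned onto drug-naive KB-3-1 parental adenocarcinoma cells grown in DMEM with 10% FBS, and normalized data fitted to concentration-response curves.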
MCF10A rerep = A quantitative high throughput screen for small molecules that induce DNA re-replication in MCF 10a normal breast cells | AID 624296, 2012 | Potency, µM (series often up to 46.1 µM), hits mostly activators | 2.9% of 350,000 active | MCF 10A DNA re-replication, Hoechst nuclear intensity, 48 h; also: nearly all actives have a fitted effect of over 50% in size
SW480 rerep = A quantitative high throughput screen for small molecules that induce DNA re-replication in SW480 colon adenocarcinoma cells; SW480 DNA re-replication, Hoechst DNA content imaging, 48 h; Potency, µM (highest dose often 46.1 µM), most hits filed as activators; 1.8% of 340,000 active; AID 624297, 2012; also: nearly all actives have a fitted effect of over 55% in size
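First, 250 cells per well were seeded. Next, compound or vehicle (23 nL) was pinned in, plates sat 48 hr at 37 C. Finally Hoechst was added for 40 min before fluorescence scanning.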
KB-V1 MDR tox = qHTS assay for MDR1-selective chemotherapeutics: Primary screen using the drug-selected MDR subline cells KB-V1 | Potency, µM (highest dose often 46.1 µM), actives largely listed as cytotoxic | KB-V1 MDR cells viability, CellTiter-Glo, 72 h | AID 1347076, 2019 | 3.4% of 400,000 active; also: nearly all actives have a fitted effect of over 60% in size
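Compound-treated KB-V1 multidrug-resistant cells, 72 h, 37 degrees C; viability by CellTiter-Glo. Fitted qHTS curves give the values.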
ELG1 repair inh = qHTS screen for small molecules that inhibit ELG1-dependent DNA repair in human embryonic kidney (HEK293T) cells expressing luciferase-tagged ELG1; HEK293T ELG1-luciferase reporter, luminescence, 16 h; DNA damage induced by 5-fluorouridine; Potency, µM (titrated, usually from 46.1 µM), usual class: inhibitors; 2.3% of 330,000 active; AID 504467, 2011; also: nearly all actives have a fitted effect of over 55% in size
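In this reporter screen, reduction of luminescence relative to DMSO vehicle indicated activity. Compounds and 5-fluorouridine were added together to 2,000 cells per well, incubated for 16 hr at 37 °C, then developed with ONE-Glo.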
A number is an active result; 0 = inactive; ? = inconclusive; - = no result shown; [ ] = another dose, or the depositor's remark. Calls follow the shape of the dose curve; as a rule, active = well fitted curve in the direction sought with a large enough effect; inconclusive = small, poorly fitted or top-dose-only effect, or another doubt; inactive = no such curve, though single readings can be large; an effect the other way counts as inactive or inconclusive.

SMILES	KB-3-1 tox	MCF10A rerep	SW480 rerep	KB-V1 MDR tox	ELG1 repair inh
Cc1ccc(Nc2cc(C)c3ccc(O)cc3n2)cc1C	?	23µM	?	0	?
CC(=O)CSc1nc2nccnc2[nH]1	0	-	-	0	-
Cc1ccc(CNC(=O)CN(c2ccc(C(C)C)cc2)S(=O)(=O)c2c(C)n[nH]c2C)cc1	0	-	-	0	-
Nc1nc(N)nc(-c2cc(F)ccc2O)n1	0	?	?	0	0
N#C/C(=C\c1cccnc1)c1nc2ccccc2[nH]1	?	?	?	23.1µM	?
CCOC(=O)C(NC(=O)CCl)(Nc1sc(C)c(CC)c1C#N)C(F)(F)F (configuration not stated)	0	?	16.4µM	?	0
CC(C)(C)N(NC(=O)Nc1ccc(Cl)c(Cl)c1)C(=O)c1ccccc1	?	?	0[9.22 µM]	23µM	0
Cc1ccccc1N1CCN(Cc2cccc(C(=O)O)c2)CC1	0	0	0	0	0
Cc1cccc(NC(=O)c2ccc(C)c(S(=O)(=O)N3CCOCC3)c2)n1	0	0	0	0	-
CCc1ccc(C(=O)NN(C(=O)c2ccc(CC)cc2)C(C)(C)C)cc1	?	0	?	7.3µM	0
C/C(=N/Nc1nc(-c2ccccc2)cc(-c2ccccc2)n1)c1ccc(N)cc1	-	-	-	-	8.2µM
COc1ccc(S(=O)(=O)N2CCN(CC(=O)Nc3ccc(C)c(F)c3)CC2)cc1	0	0	0	6.5µM	0
Cc1ccc(S(=O)(=O)N(CC(=O)c2ccccc2)C(=O)N2CCN(C)CC2)cc1	0	0	0	0	0
O=C(CSc1ccccc1C(=O)O)NC1CCCCCC1	0	0	0	0	?
O=C(O)Cc1sc(Nc2cccc3ccccc23)nc1-c1ccccc1	0	0	0	0	0
O=S(=O)(O)c1ccc(N2N=C(c3ccccc3)CC2c2ccccc2)cc1 (configuration not stated)	0	0	14.6µM	0	0
C=CCCN([C@H](CO)Cc1ccccc1)S(=O)(=O)c1ccccc1Br	0	?	0	0	?
Cc1ccccc1Cn1nnc2c1C(=O)c1ccccc1C2=O	?	0	?	13µM	-
COc1cc2[nH]c(=O)n(CCC(=O)N3CCN(c4cc(Cl)ccc4C)CC3)c(=O)c2cc1OC	0	?	?	?	8.2µM
O=[N+]([O-])c1ccc(Sc2ncccn2)c([N+](=O)[O-])c1	0	18µM	?	0	?
COc1ccccc1NC(=O)CSc1c2c(nc3ccccc13)CCC2	0	0	0	?	0
O=C(CN1C(=O)c2cccnc2Oc2ccc(Cl)cc21)NCCCc1ccccc1	0	0	0	?	18µM
CCOC(=O)c1cnc(-n2nc(C)cc2C)nc1Nc1ccc(OC)cc1	0	0	?	0	?
CCN(CC)C(=O)c1[nH]cnc1C(=O)Nc1ccc(Cl)cc1	0	0	0	0	0
O=C(NNc1nc2cc3c(cc2s1)OCCO3)c1ccc(F)cc1	?	0.26µM	0	?	?
SMILES	KB-3-1 tox	MCF10A rerep	SW480 rerep	KB-V1 MDR tox	ELG1 repair inh
Cc1ccc(C2CC(c3ccc(Cl)cc3)=NNC2=O)cc1 (configuration not stated)	0	0	0	0	?
COc1ccc(C2=Nn3c(nnc3-c3ccccc3F)SC2)cc1OC1CCCC1	8.2µM	?	?	?	?
O=C1C2C3C=CC(C3=C(c3ccccc3)c3ccccc3)C2C(=O)N1Cc1ccccc1 (configuration not stated)	?	?	?	23µM	0
COc1ccc(CCNC(=O)CN2C(=O)COc3ccc(C)cc32)cc1OC	0	-	-	0	-
O=C(NNc1c2ccccc2nc2ccccc12)c1cccc(O)c1	?	0	0	0	15µM
CC1=CSC2=NC(=O)/C(=C\c3cccn3-c3ccc([N+](=O)[O-])cc3)C(=N)N12	0	?	?	2.9µM	0
CC(C)(C)c1ccc(C(=O)NC2CCN(Cc3ccccc3)CC2)cc1	?	0	16µM	0	0
CC(C)(C)C1CCC(OCC(O)CN2CCN(c3ccccn3)CC2)CC1 (configuration not stated)	?	?	0	16µM	0
COc1ccc2[nH]c(=O)c(CN(C(=O)c3cccc(Cl)c3)c3cccc(C)c3)cc2c1	0	-	-	0	-
Cc1ccc(NC(=O)C2CCN(S(=O)(=O)c3ccc(C(C)(C)C)cc3)CC2)cc1S(=O)(=O)N1CCOCC1	0	0	0	0	-
CC(C)c1cccc(C(C)C)c1NC(=O)CN1C(=O)NC2(CCCC2)C1=O	0	0	0	0	0
O=[N+]([O-])c1cccc(COc2cccc(CN3CCCCC3)c2)c1	0	0	0[9.22 µM]	0	-
O=S(=O)(Cc1nnnn1-c1ccc(Br)cc1)c1ccccc1	0	-	-	0	-
O=C(N/N=C\c1ccccn1)C1c2ccccc2Oc2ccccc21	0	0	18.4µM	0	0
OCCCNc1ncnc2sc(-c3ccccc3)cc12	0	0	?	0	?
Cc1cc(C)cc(NC(=O)c2ccc(CN3CCc4ccccc4C3)cc2)c1	?	21µM	0	?	?
CCOC(=O)c1ccc(CNC(=O)CSc2nnc(-c3ccncc3)o2)cc1	0	0	0	?	0
COc1ccc(CCNC(=O)c2ccc3c(c2)c(C)c(C)n3Cc2ccc(F)cc2)c(OC)c1OC	0	-	-	0	-
O=C(Nc1cccc2ccccc12)c1ccc([N+](=O)[O-])s1	0	?	?	0	16µM
O=C(Cc1ccccc1)Nc1cccc([N+](=O)[O-])c1	0	0	0	0	0
COc1cccc(N/C=C/C(=O)c2ccc(C)cc2)c1	0	0	0	0	?
CC1CCc2c(sc3nnn(CC(=O)Nc4c(C(C)C)cccc4C(C)C)c(=O)c23)C1 (configuration not stated)	0	-	-	0	-
CC(C(=O)N1CCc2ccccc21)N1CCN(S(=O)(=O)c2ccc3c(c2)OCCCO3)CC1 (configuration not stated)	0	0	0	?	-
Cc1nc(SCC(=O)NCc2ccco2)[nH]c(=O)c1C	0	23µM	?	?	0
COCCn1c(SCC(=O)Nc2cccnc2Cl)nc2cc(Cl)ccc2c1=O	0	0	0	?	?
COc1ccc(CNc2nc(-c3ccco3)nn2S(=O)(=O)c2ccc3ccccc3c2)cc1OC	0	-	-	0	-
COc1ccccc1-c1cc(C(=O)N/N=C/c2ccoc2)c2ccccc2n1	0	0	0	?	?
